Screening data as filed in PubChem.
The list is not random: actives were taken first. Their share in the collection is about 5.8%.
uPA generation: inhibitors of cell surface uPA generation | cell surface uPA generation assay, qHTS | Potency, µM (highest dose often 38.3 µM), most hits filed as inhibitors | 330,000 tested, 0.31% active; active = well fitted inhibition curve with a large enough effect; inconclusive = small, poorly fitted or top-dose-only effect; inactive = no such curve, though single readings can be large or run the other way; tested in mouse RAW 264.7 cells; also: nearly all actives have a fitted effect of over 55% in size
RORgamma inh: ROR gamma (mouse) transcription inhibition | P51450 | Drosophila S2 Gal4-RORgamma UAS-luciferase reporter, 20 h | Potency, µM (highest dose often 53.6 µM), hits mostly inhibitors | 310,000 tested, 5.4% active; also: nearly all actives have a fitted effect of over 60% in size
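Schneider cells (Drosophila), stable Gal4 DBD–ROR gamma + UAS-luc; 1 hr cmpd preincubation; Cu2+ induction 700 uM final; 20 hr ambient; luminescence.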
TRPV1 PAM: enhances activation of the human vanilloid receptor TRPV1; TRPV1-expressing cells, Fluo-8 calcium influx, capsaicin EC20 potentiation; 320,000 tested, 0.02% active; potentiation, % at 8.33 µM; in the data active = potentiation above about 80%; inconclusive = between about 30% and that limit
Target sequence (Q8NER1 whole entry, looked up): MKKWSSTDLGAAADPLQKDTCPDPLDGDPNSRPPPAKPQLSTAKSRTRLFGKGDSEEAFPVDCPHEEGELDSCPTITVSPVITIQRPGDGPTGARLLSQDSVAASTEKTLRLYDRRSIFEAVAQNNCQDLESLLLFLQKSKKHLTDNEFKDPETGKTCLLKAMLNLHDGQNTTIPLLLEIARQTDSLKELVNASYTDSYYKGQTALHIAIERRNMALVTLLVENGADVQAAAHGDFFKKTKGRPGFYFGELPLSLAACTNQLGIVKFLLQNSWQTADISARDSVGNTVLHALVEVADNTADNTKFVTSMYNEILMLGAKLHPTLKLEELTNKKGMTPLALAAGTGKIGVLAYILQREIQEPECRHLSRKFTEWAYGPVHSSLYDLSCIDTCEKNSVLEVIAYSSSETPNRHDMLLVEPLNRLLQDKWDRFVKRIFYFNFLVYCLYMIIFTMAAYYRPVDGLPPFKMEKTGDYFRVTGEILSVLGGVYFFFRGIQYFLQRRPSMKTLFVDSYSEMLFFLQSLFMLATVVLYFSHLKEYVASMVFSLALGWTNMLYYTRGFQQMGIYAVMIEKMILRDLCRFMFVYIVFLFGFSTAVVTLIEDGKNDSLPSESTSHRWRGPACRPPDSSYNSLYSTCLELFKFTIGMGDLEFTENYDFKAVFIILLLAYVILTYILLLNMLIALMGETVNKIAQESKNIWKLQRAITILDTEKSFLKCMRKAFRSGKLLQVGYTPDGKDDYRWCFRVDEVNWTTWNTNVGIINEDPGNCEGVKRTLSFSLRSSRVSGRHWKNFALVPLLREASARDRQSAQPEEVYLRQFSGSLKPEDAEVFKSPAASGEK
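Fluo-8 calcium influx in TRPV1-expressing cells, kinetic read (ex 480/em 520 nm). Compound added and read 3 min for agonist activity, followed by capsaicin at EC20 final and 2 min further read for enhancement.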
TRPV1 agonist: agonists of human vanilloid receptor 1 (TRPV1). 320,000 tested, 0.19% active. TRPV1-expressing cells, Fluo-8 calcium influx, agonist mode. Q8NER1. AID 540275. activation, % at 8.33 µM; in the data active = activation above about 80%; inconclusive = between about 30% and that limit
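Fluo-8 calcium influx in TRPV1-expressing cells, kinetic read (ex 480/em 520 nm). Compound added and read 3 min for agonist activity, followed by capsaicin at EC20 final and 2 min further read for enhancement.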
Gal4-VP16 FLuc: counter-screen for ROR gamma inhibitors: Gal4-VP16 reporter | AID 2546 | Drosophila S2 Gal4-VP16 UAS-luciferase, luminescence, 20 h | Potency, µM (top dose mostly 53.6 µM), usual class: inhibitors | 310,000 tested, 3.5% active;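 also: Gal4-VP16 expression switched on by copper sulfate through the metallothionein promoter; nearly all actives have a fitted effect of over 50% in size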
Numbers stand for hits; 0 = inactive; ? = inconclusive; - = not tested or not shown; [ ] = remark or other dose. Unless noted, calls follow the shape of the dose curve; as a rule, active = well fitted curve in the direction sought with a large enough effect; inconclusive = small, poorly fitted or top-dose-only effect, or another doubt; inactive = no such curve, though single readings can be large; an effect the other way counts as inactive or inconclusive.

SMILES | uPA generation | RORgamma inh | TRPV1 PAM | TRPV1 agonist | Gal4-VP16 FLuc
N#CC1=C(N)C2=CCCC[C@H]2[C@H](c2ccc(Br)cc2)C1(C#N)C#N | 0 | ? | 0 | 0 | 5.01µM
CNS(=O)(=O)c1cccc(C(=O)OCC(=O)Nc2ccc(N3CCCCC3)cc2)c1 | 0 | ? | 0 | 0 | 0
S=c1[nH]nc(COc2ccccc2)n1/N=C/c1c(Cl)cccc1Cl | 0 | 3.55µM | 0 | 0 | 0
Cc1c(Cl)cn2c(=O)cc(CN(C)Cc3nc4ccccc4c(=O)[nH]3)nc2c1Cl | - | 18µM | 0 | 0 | 0
O=C(CCCn1c(=S)[nH]c2ccccc2c1=O)NCCSCc1ccccc1 | 0 | 13µM | 0 | 0 | 0[10 µM]
CCN(CC(=O)Nc1c(F)cccc1F)C(=O)c1cc(S(=O)(=O)NCc2ccccc2)ccc1C | 0 | - | 0 | 0 | -
CO[C@H]1COC(=O)[C@@H](C)COC(=O)[C@@H](COCc2ccccc2)NC(=O)C/C=C\[C@H]1C | - | 0[10 µM] | - | - | 0[10 µM]
CCN(c1ccccc1C(=O)O)S(=O)(=O)c1cccc2nsnc12 | 0 | 0 | 0 | 0 | 0
Cc1occc1C(=O)N/N=C/c1ccc[nH]1 | 0 | - | - | - | -
Cc1[nH]nc2c1C(C1CC=CCC1)C(C#N)=C(N)O2 (configuration not stated) | 0 | 6.3µM | 0 | 0 | 11µM
COc1ccccc1NC(=O)Cn1nnc(C(=O)NCCc2ccccc2)c1N | 0 | 0 | 0 | 0 | 0
CCOC(=O)CNC(c1ccccc1)c1cc(Br)ccc1NC(=O)CCN1CCOCC1 (configuration not stated) | 13µM | ? | 0 | 0 | 8.9µM
COc1ccc(-c2ccoc2)cc1C1C2C=CCC(C)C2C(=O)N1Cc1ccccc1 (configuration not stated) | - | 0 | - | - | ?
CC(C)c1ccc(OCC(=O)NNC(=S)NC(=O)c2ccco2)c(Br)c1 | 0 | 6.31µM | 0 | 0 | 6.31µM
CCCN1CCN(C(=O)c2oc3c(Cl)cccc3c2C)CC1 | 0 | 0 | 0 | 0 | 0
Cc1[nH]n2c(=O)c3c(nc2c1-c1ccccc1)CCC3 | 0 | 13µM | 0 | 0 | ?
CCOC(=O)c1nc(C)nc(Sc2n[nH]c(-c3ccccc3)n2)c1C | ? | 0 | ? | 0 | 0
COc1ccc2c(c1)-c1nc(/N=C/c3ccc(O)cc3)sc1CC2 | 0 | 0 | 0 | 0 | ?
O=C(c1cc(-c2ccc(Br)cc2)n[nH]1)N1CCN(C(=O)c2ccccc2Br)CC1 | 0 | 0 | 0 | 0 | 0
COc1ccccc1N1CCN(c2ccc([N+](=O)[O-])cc2Cl)CC1 | 0 | 0[10 µM] | 0 | 0 | 0
O=C(Oc1ccccc1)c1cccc2cccnc12 | 0 | 2.5µM | 0 | 0 | 4µM
CCCCCCCC/C=C\CCCCCCCC(=O)N[C@H](CO)Cc1ccc(O)cc1 | - | 0 | - | - | ?
CC(C)C(=O)Nc1ccc(S(=O)(=O)N2CCC(c3nc4ccccc4[nH]3)CC2)cc1 | 0 | - | 0 | 0 | -
Cc1nc2sc(-c3ccccc3)cc2c(=O)n1N | ? | 7.08µM | 0 | 0 | ?
NC(=O)COc1ccc(C(=O)/C=C2/C(=O)Nc3ccccc32)cc1 | 0 | 7.9µM | 0 | 0 | ?
SMILES | uPA generation | RORgamma inh | TRPV1 PAM | TRPV1 agonist | Gal4-VP16 FLuc
COc1ccc(NC(=S)N(CCc2c(C)[nH]c3ccc(C)cc23)Cc2cccs2)cc1 | 0 | ? | 0 | 0 | 0
COc1ccc(/C=C2\SC(=S)N(CCCC(=O)Nc3ccc(O)cc3)C2=O)cc1 | 0 | 1.4µM | 0 | 0 | 1µM
Cc1nn(-c2ccccc2)c(C)c1C(=O)Nc1nnc(-c2ccco2)o1 | 0 | 0.355µM | 0 | 0 | 0[0.365 µM]
NNC(=S)NC1CC2CC1C1C=CCC21 (configuration not stated) | 0 | 0.45µM | 0 | 0 | 2.8µM
C=CCOc1ccc(C(=O)/C=C2/C(=O)Nc3ccccc32)cc1 | 0 | ? | 0 | 0 | 0
C[C@@H](C[N+](C)(C)C)OC(N)=O | - | 0 | - | - | 0
O=C(NNc1ccccc1)c1ccccc1 | 0 | - | - | - | -
CCc1cc2c(=O)n(-c3ccccc3)c(=S)[nH]c2s1 | - | 2.5µM | 0 | 0 | 4.5µM
CCn1cc(/C=N/NC(=O)c2ccc(C#N)cc2F)c2ccccc21 | 0 | 0 | 0 | 0 | 10µM
Oc1c(CN2CCOCC2)cc(COCc2ccccc2)c2cccnc12 | 0 | 0.794µM | 0 | 0 | 0.0891µM
CC(C)NC(=S)N1CCCN(c2ncccc2[N+](=O)[O-])CC1 | 0 | 0 | 0 | 0 | 0
Cc1ccccc1CS(=O)(=O)c1nnc([C@H](Cc2ccccc2)NC(=O)OC(C)(C)C)o1 | ? | 0 | 0 | 0 | 3.2µM
CCOC(=O)c1cnc(-n2nc(C)cc2C)nc1Nc1ccc(C)cc1 | 0 | 0.56µM | 0 | ? | 0.79µM
COc1ccc(Cn2ccc(=O)c(Cc3c(Cl)cccc3Cl)c2C)cc1 | 0 | 16µM | 0 | 0 | 16µM
O=C(CSc1nccn1-c1ncc(C(F)(F)F)cc1Cl)c1ccc(Br)cc1 | 0 | 11µM | 0 | 0 | ?
Cc1ccccc1C(=O)NNC(=S)NC(=O)c1ccccc1 | 0 | 0.794µM | 0 | 0 | 2.82µM
O=C(CCCOc1ccc(Cl)cc1Cl)N/N=C/c1ccc(Cl)cc1 | 0 | 0 | 0 | 0 | ?
O=C(c1csnn1)N1CCC2(CCCN(c3ccccc3)C2)CC1 | - | 0 | - | - | ?
Cc1nn(CCCC(=O)Nc2nccs2)c(C)c1[N+](=O)[O-] | 0 | 0 | 0 | 0 | 0
CC1CCCCC1NC(=S)NC(=O)c1ccccc1Br (configuration not stated) | 0 | 2.82µM | 0 | 0 | 5.01µM
O=C(Oc1c(Cl)cc(Cl)c2cccnc12)c1cccc([N+](=O)[O-])c1 | 0 | 0.28µM | 0 | 0 | -
O=C(CCl)N(c1ccccc1)c1ccccc1 | 0 | 14.1µM | 0 | 0 | ?
O=C(Nc1nnc(-c2ccc(Cl)cc2)o1)c1ccc(N2C(=O)CCC2=O)cc1 | 0 | 1.12µM | 0 | 0 | 2.82µM
COc1ccc(-c2nn(-c3ccccc3)cc2/C=N/NC(N)=S)cc1OC | 0 | 1.1µM | 0 | 0 | 1µM
N#CC1=C(S)N=C(N)C(c2nc(-c3ccccc3)cs2)C12CCCCC2 (configuration not stated) | 0 | 10µM | 0 | 0 | ?
SMILES | uPA generation | RORgamma inh | TRPV1 PAM | TRPV1 agonist | Gal4-VP16 FLuc
COc1cc(C(=O)Nc2ccccc2N2CCCCC2)cc(OC)c1OC | 0 | 0 | 0 | ? | 0
O=C(COc1ccc(/C=N/NC(=O)c2cc3ccccc3o2)cc1Br)Nc1ccccc1 | 0 | 3.2µM | - | - | 2.2µM
CCn1c(/C=C/c2cc[n+](C)cc2)nc2ccccc21 | 0 | 0 | 0 | 0 | 0
O=C(N/N=C/c1ccccn1)c1cc(-c2ccc(Br)cc2)nc2ccccc12 | 0 | 0.63µM | 0 | 0 | 1.1µM
Cc1nn(-c2ccccc2)c(N2CCCC2)c1/C=N/NC(=S)Nc1cc(C(F)(F)F)ccc1Cl | 0 | 1.8µM | 0 | 0 | 2.8µM
CCCCCCCN(C(=O)CCl)c1cccc(C)c1 | 0 | ? | 0 | 0 | ?
COc1ccc2c(c1)c(CC(=O)NCc1ccc3c(c1)OCO3)c(C)n2C(=O)c1ccc(Cl)cc1 | - | 0 | - | - | 0
COc1cccc(OC)c1OCCCCc1c(C)n[nH]c1C | 0 | 0 | 0 | 0 | 0
COc1cc2c(cc1OC)C(C)N(C(=O)c1cc3c(=O)oc4ccc(C)cc4c3s1)CC2 (configuration not stated) | 0 | 10µM | 0 | 0 | 0
COCCN(Cc1ccccc1)C(=O)c1ccc(C(=O)c2ccccc2)cc1 | 0 | - | 0 | 0 | -
Cc1ccc(C)c(NC(=O)C(Sc2nc3ccc(C)cc3[nH]2)c2ccccc2)c1 (configuration not stated) | 0 | ? | 0 | 0 | ?
COc1ccc(C)cc1N(C(=O)c1snc(C(N)=O)c1N)C(C(=O)NC1CCCC1)c1ccc(F)cc1 (configuration not stated) | 0 | 0 | 0 | 99.2 | 0
CC1CCCN(c2ncnc3c2cnn3-c2ccccc2)C1 (configuration not stated) | ? | ? | 0 | 0 | 5µM
Cc1ccc(NS(=O)(=O)c2ccc3oc(=O)ccc3c2)cc1Cl | 0 | ? | 0 | 0 | 0
COC(=O)NNC(=O)c1ccc(C(C)(C)C)cc1 | 0 | 0 | 0 | 0 | 0
